# Sampled rows, rich in hits. Any-hit rate of the full collection: about 11%.
# Gal4-VP16 FLuc – inhibits Gal4-VP16 luciferase reporter, ROR gamma counter-screen; Potency, µM (top dose mostly 53.6 µM), without a hit: at the top dose activity, negative = inhibition, hits mostly inhibitors; Drosophila S2 Gal4-VP16 UAS-luciferase, luminescence, 20 h; AID 2546; 310,000 tested, 3.5% active;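 also: Gal4-VP16 expression switched on by copper sulfate through the metallothionein promoter; potency is read from the fitted curve at half-maximal effect; % is scaled to controls: 0 for no effect and ±100 for the full control effect; nearly all actives have a fitted effect of over 50% in size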
# RORg inh – inhibitors of mouse ROR gamma transcriptional activity; P51450; Drosophila S2 Gal4-RORgamma UAS-luciferase reporter, 20 h; Potency, µM (doses to about 53.6 µM), inactives show at the highest dose activity change, negative = inhibition, most hits filed as inhibitors; 310,000 tested, 5.4% active; AID 2551; also: potency is read from the fitted curve at half-maximal effect; % is scaled to controls: 0 for no effect and ±100 for the full control effect; nearly all actives have a fitted effect of over 60% in size
# Target sequence (P51450 whole entry, looked up, the tested form may be a part): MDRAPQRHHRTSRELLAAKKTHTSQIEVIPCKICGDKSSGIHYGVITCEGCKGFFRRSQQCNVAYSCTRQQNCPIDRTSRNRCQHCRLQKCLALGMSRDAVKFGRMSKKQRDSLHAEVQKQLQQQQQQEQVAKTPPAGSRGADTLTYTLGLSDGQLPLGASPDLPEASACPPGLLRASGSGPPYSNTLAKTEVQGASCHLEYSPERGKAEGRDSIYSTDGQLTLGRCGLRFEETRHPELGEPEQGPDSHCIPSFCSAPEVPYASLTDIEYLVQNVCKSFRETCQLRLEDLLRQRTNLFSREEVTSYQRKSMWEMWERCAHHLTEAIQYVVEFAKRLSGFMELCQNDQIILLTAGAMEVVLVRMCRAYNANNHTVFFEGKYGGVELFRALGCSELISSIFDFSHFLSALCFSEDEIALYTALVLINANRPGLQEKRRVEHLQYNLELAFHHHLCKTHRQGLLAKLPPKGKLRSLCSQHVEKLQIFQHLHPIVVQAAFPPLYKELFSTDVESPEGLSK
#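 Stably transfected Drosophila Schneider cells are the test system, with ROR gamma fused to Gal4 and luciferase under UAS control; luminescence is read after 20 hr of 700 uM copper sulfate induction at ambient temperature.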
# MCF10A rereplic – induces DNA re-replication in MCF 10a normal breast cells | MCF 10A DNA re-replication, Hoechst nuclear intensity, 48 h | Potency, µM (titrated, usually from 46.1 µM), inactives show at the top dose activity, positive = re-replication, usual class: activators | 350,000 tested, 2.9% active | AID 624296; also: potency is read from the fitted curve at half-maximal effect; % of control where 0% means no effect; nearly all actives have a fitted effect of over 50% in size
# SW480 rerep – inducers of DNA re-replication in SW480 colon cancer cells; Potency, µM (series often up to 46.1 µM), for inactives: at the highest dose re-replication activation, actives largely listed as activators; 340,000 tested, 1.8% active; SW480 DNA re-replication, Hoechst DNA content imaging, 48 h; also: potency is read from the fitted curve at half-maximal effect; % of control where 0% means no effect; nearly all actives have a fitted effect of over 55% in size
#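 Per well, 250 cells were exposed to pinned compound for 48 hr. Nuclear DNA was visualised with Hoechst (40 min, 37 C) and total object intensity recorded by fluorescence scanning.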
# IL1B secr inh – inhibitors of inflammasome signaling (IL-1 beta secretion); 360,000 tested, 4.7% active; activity change, % at 57.5 µM; THP-1 LPS/ATP IL-1B secretion, AlphaLISA, 16 h; hits give low values; in the data active = activity change below about -50%; inconclusive = mostly about -30% to -49%; also: % is scaled to controls: 0 for no effect and ±100 for the full control effect
#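 THP-1 cells pretreated 1 hr with compounds (up to 57.5 uM final), then stimulated with LPS (250 ng/mL final) plus ATP (1.25 mM final); secreted IL-1B measured by AlphaLISA after 16 hr, decreased signal indicating inhibition.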
# Numbers without * were called inactive; i = inactive; ? = inconclusive; / = no result shown; [ ] = dose if it differs, or a comment. Unless noted, calls follow the shape of the dose curve; as a rule, active = well fitted curve in the direction sought with a large enough effect; inconclusive = small, poorly fitted or top-dose-only effect, or another doubt; inactive = no such curve, though single readings can be large; an effect the other way counts as inactive or inconclusive.
SMILES,Gal4-VP16 FLuc,RORg inh,MCF10A rereplic,SW480 rerep,IL1B secr inh
COc1ccnc(Oc2cccc(C(F)(F)F)c2)c1C(=O)N/C=N/OCc1ccccc1F,8%,12%,13%,-6%,-59*
C/C(=N\NC(=O)c1cc2ccccc2cc1O)c1cccs1,?,-38%,?,-6%,-50*
O=c1cc(-c2ccccc2)c2ccc(O)cc2o1,/,/,13%,?,-60*
Cc1c(CCOC(=O)CC23CC4CC(CC(C4)C2)C3)sc[n+]1CC(=O)c1ccc(Br)cc1,-18%,10%,?,?,-61*
COc1cc(C2NC(=O)c3ccccc3O2)cc(OC)c1OC (centres undefined),1%,-21%,5%,-4%,20
CC(=O)N1c2ccc(S(=O)(=O)N3CCCC3C(=O)NCc3ccccc3Cl)cc2CC1C (centres undefined),-5%,6.3µM*,22%,?,-18
S=C(NCCc1ccccc1)NCCc1ccccc1,10µM*,7.1µM*,6%,-3%,0
CN(C)CCN(C(=O)c1ccc(N2C(=O)CCC2=O)cc1)c1nc2cc3c(cc2s1)OCO3,5%,9%,5%,-7%,-19
CC(C)=CCC/C(C)=C/C=O,11%,-26%,/,/,/
O=C(NOC(=O)c1ccccc1)c1ccccc1,-4%,20%,-2%,3%,3
C=CC[C@H](CC(=O)N(CCO)Cc1ccccc1)C(=O)N[C@H](COC(=O)[C@H](CC=C)CC(=O)OC(C)(C)C)Cc1ccccc1,/,/,?,?,-27
Cc1ccc(NC(=S)NC(=O)c2sc3ccccc3c2Cl)c(C(=O)O)c1,?,7.1µM*,/,/,/
COc1ccc(OC)c(/C=C/C(=O)c2ccc(Cl)cc2)c1,-16%,?,?,?,-89*
O=S(=O)(Nc1ccc(S(=O)(=O)Nc2nccs2)cc1)c1ccc2c(c1)OCCO2,9%,-1%,21µM*,?,38
CN(C(=O)CO/N=C/c1ccc(Cl)cc1)c1ccccc1,11%,29%,1%,-4%,-51*
O=C(NCCN1C(=O)S/C(=C\c2ccccc2Cl)C1=O)C1=COCCO1,/,/,7.3µM*,?,-2
C/C1=C/CC(C)(C)/C=C/C/C(C)=C/CC1,-19%,-10%,/,/,/
CCN(CCO)CCCC(C)Nc1ccnc2cc(Cl)ccc12 (centres undefined),-9%,-7%,-3%,-1%,/
O=C(NCCCn1ccnc1)c1cccc(Br)c1,-5%,29%,-5%,26µM*,7
COC(=O)CCCCC(=O)OC,-9%,-2%,-14%,-46%,-19
Cc1ccc(C(=O)N2CCC(Cc3ccccc3)CC2)cc1[N+](=O)[O-],-10%,?,16%,1%,-30
CCOc1ccc(N2C(=O)CC(NC3CCN(C(=O)c4cccs4)CC3)C2=O)cc1 (centres undefined),/,/,-2%,-1%,6
COc1ccc2nc(NC(=O)C3CCN(S(=O)(=O)c4cccc5nsnc45)CC3)sc2c1,5%,?,?,-4%,-77*
CCOC(=O)/C(C#N)=C/c1c(Oc2cc(C)cc(C)c2)nc2ccccn2c1=O,?,0%,-2%,-4%,18
C=CCOc1ccccc1/C=N/NC(=O)Cc1ccc(C)cc1,?,11µM*,1%,-14%,7
SMILES,Gal4-VP16 FLuc,RORg inh,MCF10A rereplic,SW480 rerep,IL1B secr inh
O=S(=O)(c1ccc(NC(=S)N2CCCCC2)cc1)N1CCCCC1,/,/,/,/,30
O=C(NN1C(=O)c2ccccc2NC1c1ccc([N+](=O)[O-])o1)c1ccc(Br)cc1 (centres undefined),6%,35%,9.2µM*,?,-25
CCOCCCNC(=O)Cn1cnc2sc(C)c(S(=O)(=O)N3CCN(c4ncccn4)CC3)c2c1=O,-16%,14%,3%,5.2µM*,-17
Cc1c(CCOC(=O)CC23CC4CC(CC(C)(C4)C2)C3)sc[n+]1CC(=O)c1ccccc1,-13%,18%,?,3%,-81*
CCc1ccc(S(=O)(=O)/N=C2\C=C(Nc3cccc(C(=O)O)c3)C(=O)c3ccccc32)cc1,?,11µM*,?,115%,-101*
CC(=O)Nc1cc2c3c(cccc3c1)-c1ccccc1-2,/,/,2.3µM*,16µM*,-13
COC(=O)C1=C(C)N(c2ccc(Cl)cc2)/C(=C/c2ccc(O)cc2)C1=O,6%,-10%,?,0%,-24
Cc1ccc(NC(=O)CSc2nc3ccccc3c3nc(CCc4c(C)n[nH]c4C)nn23)cc1F,?,?,3.7µM*,10µM*,-6
CC1CCC(O)C/C1=C\C=C1/CCCC2(C)C1CCC2C(C)/C=C/C(C)C(C)C (centres undefined),?,?,21µM*,?,/
COc1cccc(C(=O)O/N=C(\N)c2ccc(C)cc2)c1,-21%,-41%,-1%,8%,5
COc1cc(CC(=O)OCC(=O)c2ccc3c(c2)OCCO3)cc(OC)c1OC,-2%,7%,1.3µM*,3.3µM*,60
COc1ccc(-c2csc(NC(=O)CC(NC(C)=O)c3ccccc3)n2)cc1OC (centres undefined),-2%,13%,10%,4%,-27
COc1cccc(N(C)C(=S)Oc2ccc3c(c2)CCCC3)n1,?,-3%[10 µM],13%,7%,/
Cc1ccc(NC(=O)N2CCCC2C(=O)Nc2c(C)cc(C)cc2C)cc1 (centres undefined),-2%,7%,-5%,-1%,29
COc1ccc(CNC(=O)C(=O)NCC2OCCN2S(=O)(=O)c2ccccc2)cc1 (centres undefined),/,/,1%,-1%,4
COc1ccc(/C=c2\s/c(=C/C(=O)c3ccc(C)cc3)[nH]c2=O)c(OC)c1,-79%,?,4.1µM*,?,-21
C[C@@H]1CN([C@H](C)CO)C(=O)CCCn2nncc2CO[C@@H]1CN(C)S(=O)(=O)c1cccs1,/,/,/,/,-4
O=S(=O)(Nc1cccc2cccnc12)c1ccc(Br)cc1,1.3µM*,0.56µM*,/,/,/
